Values without a mark were called inactive. How the calls were made is not given here.

In PubChem BioAssay one finds activity remaining data, which are given here for 16 molecules.

The test concerns Aerobactin synthetase IucA (Klebsiella pneumoniae hvKP1). The test is described as follows: IucA enzyme inhibition, primary screen, biochemical, Spectrum library (AID 1346200).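 Further: 100% = wells without compound and 0% = wells lacking enzyme.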 The settings on record: malachite green pyrophosphate, A620, at 8 µM, hits give low values.
`O=c1cc(-c2cccc(O)c2)oc2ccc(O)cc12`: the activity remaining is 101%.
The value for `CC1=C(C/C=C(\C)CCC[C@H](C)CCC[C@H](C)CCCC(C)C)C(=O)c2ccccc2C1=O` was 114%.
The value for `C/C(=C\CO)CC[C@H](C)CCC[C@H](C)CCCC(C)C` was 121%.
The value for `CCCCCCCCCCCC[C@H](C(=O)O)[C@@H](C)C(=O)O` was 115%; that for `CCCCOc1cc(C(=O)NCCN(CC)CC)c2ccccc2n1` was 103%; that for `COc1c(O)cccc1O` was 87.7%.
With `COc1ccc(-c2oc3cc(OC)c(OC)c(OC)c3c(=O)c2OC)cc1OC`, the activity remaining was 83.1%.
The value for `NC1(C(=O)O)CCCC1` was 117%.
For `CC1(C)CCCC2(C)C3C1[C@@H](O)C2(C)C[C@H]3O` (stereo partly specified) the value was 105%; for `CC(C)(C)NCC(O)COc1cccc2c1CCCC2=O` (stereo unspecified), 91.1%.
For `C[C@H]1COc2c(N3CCN(C)CC3)c(F)cc3c(=O)c(C(=O)O)cn1c23` the value was 113%; for `CC(=O)C1CCC2C3CC(=O)C4=CC(=O)CCC4(C)C3CCC12C` (stereo unspecified), 98.9%.
Regarding `COc1cc2c(cc1OC)C1(O)C(=O)c3ccc(O)c(C(=O)O)c3OC1CO2` (stereo unspecified), the activity remaining was 117%.
The value for `Cn1nnnc1SCC1=C(C(=O)O)N2C(=O)C(NC(=O)C(O)c3ccccc3)C2SC1` (stereo unspecified) was 121%; that for `CCC(/C=C/[C@@H](C)[C@H]1CCC2C3CC=C4C[C@@H](O)CC[C@]4(C)C3CC[C@@]21C)C(C)C` (stereo partly specified) was 101%.
For `O=c1cc(-c2ccccc2O)oc2cc(O)ccc12` the value was 100%.
